{"source": "PubChem BioAssay (NCI)", "note": "This is part of a sample that, as a whole, favours compounds with a hit. Of some 83,000 tested, about 20% had one in any assay.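 Plates (96-well) were seeded with cells, treated with compound at one concentration, and incubated for 48 hours before percent growth was determined.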 Active and inactive are the calls of the source. The calls were made as follows: active = growth percent below 10; inactive = the rest.", "data": [{"system": "PC-3 prostate", "assay": "NCI-60 one-dose screen, 48 h (100 = growth as untreated, 0 = no growth, -100 = all killed)", "details": "10 µM unless noted", "values": [{"compound": "CCN(CC)CCOc1ccccc1-n1c(C)ccc1-c1ccccc1", "growth": "62.8% (inactive)"}, {"compound": "Cn1cc(-c2csc(-c3c[nH]c4ncccc34)n2)c2cc(Br)cnc21", "growth": "34.9% (inactive)"}, {"compound": "COc1ccc(/C=C2\\NC(=S)NC2=O)cc1", "growth": "106% (inactive)"}, {"compound": "Nc1ccccc1-c1ccc([N+](=O)[O-])cc1", "growth": "38.9% (inactive)"}, {"compound": "Cc1cc(NC(=O)c2ccc(N)cc2)ccc1N=Nc1ccc2c(O)c(N=Nc3ccc(Cl)c(S(=O)(=O)O)c3)c(S(=O)(=O)O)cc2c1", "growth": "92% (inactive)"}, {"compound": "CC[N+](CC)(CCOCCOCC[N+](CC)(CC)Cc1ccc([N+](=O)[O-])cc1)Cc1ccc([N+](=O)[O-])cc1", "growth": "87.6% (inactive)"}, {"compound": "CCC(c1ccccc1)c1noc(CCN(CC)CC)n1", "note": "(centres undefined)", "growth": "95.5% (inactive)"}, {"compound": "CC(=O)Nc1ccc2c(c1)Cc1c(F)c(F)c(F)c(F)c1-2", "growth": "81.9% (inactive)"}, {"compound": "OC(Cc1cccnc1)c1ccccc1", "note": "(centres undefined)", "growth": "101% (inactive)"}, {"compound": "C/C(=N/N=C(N)N)c1ccc(N)cc1", "growth": "92.1% (inactive)"}, {"compound": "O=C(O)c1ccccc1C(=O)OC1CCCC2CCCC21", "note": "(centres undefined)", "growth": "97.5% (inactive)"}, {"compound": "CN1CCCC1c1cccnc1", "note": "(centres undefined)", "growth": "48.7% (inactive)"}, {"compound": "COc1c(O)cc2oc3cc(O)c(CC=C(C)C)c(O)c3c(=O)c2c1C/C=C(\\C)CCC=C(C)C", "growth": "19.5% (inactive)"}, {"compound": "Nc1nc(SCc2ccccc2Cl)c(-c2ccccc2)c(SCc2ccccc2Cl)n1", "growth": "76.3% (inactive)"}, {"compound": "CO[C@H]1/C=C/O[C@@]2(C)Oc3c(C)c(O)c4c(O)c(c(/C=N/N5C(C)CN(Cc6ccccc6)CC5C)c(O)c4c3C2=O)NC(=O)/C(C)=C\\C=C\\[C@H](C)[C@H](O)[C@@H](C)[C@@H](O)[C@@H](C)[C@H](OC(C)=O)[C@@H]1C", "note": "(some centres undefined)", "growth": "-19.5% (active)"}, {"compound": "CCOC(=O)C(C(C)=O)c1nc2sc3cc(Cl)ccc3n2c(=N)c1C#N", "note": "(centres undefined)", "growth": "72.5% (inactive)"}, {"compound": "COc1ccc(-c2nn(-c3cccc(Cl)c3)cc2C2CC(c3ccccc3)=NN2C(C)=O)cc1", "note": "(centres undefined)", "growth": "69% (inactive)"}, {"compound": "CCS(=O)(=O)OCCCl", "growth": "97.6% (inactive)"}, {"compound": "O=C1Nc2ccc(F)cc2/C1=C/c1nc(-c2ccc(F)cc2)n2ccccc12", "growth": "115% (inactive)"}, {"compound": "Cc1c(C(N)=O)sc2ncn(Cc3ccccc3)c(=O)c12", "growth": "113% (inactive)"}, {"compound": "Nc1nc2ncc(CCNc3ccc(C(=O)NC(CCC(=O)O)C(=O)O)cc3)nc2c(=O)[nH]1", "note": "(centres undefined)", "growth": "106% (inactive)"}, {"compound": "COc1cccc2c1C(=O)c1c(O)c3c(c(O)c1C2=O)C[C@@](O)(/C(C)=N/NC(=O)c1cccc([N+](=O)[O-])c1)C[C@@H]3OC1CC(N)C(O)C(C)O1", "note": "(some centres undefined)", "growth": "-35% (active)"}, {"compound": "NC(=O)NN=C(C1CC1)C1CC1", "growth": "112% (inactive)"}, {"compound": "C[n+]1ccc(Nc2ccc(NC(=O)c3ccc(Nc4cc[n+](C)c5ccc(N)cc45)cc3)cc2)cc1", "growth": "90.1% (inactive)"}, {"compound": "COc1cc(OC)c2cc(C(=O)O)c(=O)oc2c1", "growth": "127% (inactive)"}, {"compound": "CCOc1ccccc1C(=O)OCC(=O)Nc1cccc(S(=O)(=O)N(C)C)c1", "growth": "107% (inactive)"}, {"compound": "S=C(Nc1ccc(C2=NCCN2)cc1)Nc1ccc(C2=NCCN2)cc1", "growth": "100% (inactive)"}, {"compound": "S=c1[nH]nc2sc3ccccc3n12", "growth": "112% (inactive)"}, {"compound": "Cn1c(N)c(N=O)c(=O)[nH]c1=O", "growth": "98.7% (inactive)"}, {"compound": "Cc1ccc(C(=O)Nc2ccc(Cl)cc2C(=O)NCc2ccccc2)cc1", "growth": "76.6% (inactive)"}, {"compound": "O=[N+]([O-])c1ccc2c(c1)S(=O)c1cc([N+](=O)[O-])ccc1N2", "growth": "88.6% (inactive)"}, {"compound": "Nc1ccc2c3c(cccc13)-c1ccccc1-2", "growth": "73% (inactive)"}, {"compound": "CC(c1cc(Cl)ccc1O)c1cc(Cl)ccc1O", "growth": "25.9% (inactive)"}, {"compound": "Nc1ccc2c(c1)/C(=N/O)c1cc([N+](=O)[O-])ccc1-2", "growth": "45.3% (inactive)"}, {"compound": "Nc1cc(Cl)c(S(N)(=O)=O)cc1S(N)(=O)=O", "growth": "106% (inactive)"}, {"compound": "O=C(CSc1nc2c(n1Nc1ccccc1)-c1ccccc1SC2)Nc1nc(-c2ccc(Cl)cc2)cs1", "growth": "72.2% (inactive)"}, {"compound": "Cc1cc(O)c2c(c1)C[C@H]1[C@@H]3CC[C@H]4CC(=O)CC[C@]4(C)[C@H]3CC(=O)[C@]21C", "growth": "80.9% (inactive)"}]}, {"system": "SK-MEL-5 melanoma", "assay": "NCI-60 one-dose screen, 48 h (100 = growth as untreated, 0 = no growth, -100 = all killed)", "details": "10 µM unless noted", "values": [{"compound": "CCN(CC)CCOc1ccccc1-n1c(C)ccc1-c1ccccc1", "growth": "90.8% (inactive)"}, {"compound": "Cn1cc(-c2csc(-c3c[nH]c4ncccc34)n2)c2cc(Br)cnc21", "growth": "35.8% (inactive)"}, {"compound": "COc1ccc(/C=C2\\NC(=S)NC2=O)cc1", "growth": "107% (inactive)"}, {"compound": "Nc1ccccc1-c1ccc([N+](=O)[O-])cc1", "growth": "34.8% (inactive)"}, {"compound": "Cc1cc(NC(=O)c2ccc(N)cc2)ccc1N=Nc1ccc2c(O)c(N=Nc3ccc(Cl)c(S(=O)(=O)O)c3)c(S(=O)(=O)O)cc2c1", "growth": "65.1% (inactive)"}, {"compound": "CC[N+](CC)(CCOCCOCC[N+](CC)(CC)Cc1ccc([N+](=O)[O-])cc1)Cc1ccc([N+](=O)[O-])cc1", "growth": "96.8% (inactive)"}, {"compound": "CCC(c1ccccc1)c1noc(CCN(CC)CC)n1", "note": "(centres undefined)", "growth": "102% (inactive)"}, {"compound": "CC(=O)Nc1ccc2c(c1)Cc1c(F)c(F)c(F)c(F)c1-2", "growth": "84.7% (inactive)"}, {"compound": "OC(Cc1cccnc1)c1ccccc1", "note": "(centres undefined)", "growth": "102% (inactive)"}, {"compound": "C/C(=N/N=C(N)N)c1ccc(N)cc1", "growth": "107% (inactive)"}, {"compound": "O=C(O)c1ccccc1C(=O)OC1CCCC2CCCC21", "note": "(centres undefined)", "growth": "104% (inactive)"}, {"compound": "CN1CCCC1c1cccnc1", "note": "(centres undefined)", "growth": "87.7% (inactive)"}, {"compound": "COc1c(O)cc2oc3cc(O)c(CC=C(C)C)c(O)c3c(=O)c2c1C/C=C(\\C)CCC=C(C)C", "growth": "86.6% (inactive)"}, {"compound": "Nc1nc(SCc2ccccc2Cl)c(-c2ccccc2)c(SCc2ccccc2Cl)n1", "growth": "109% (inactive)"}, {"compound": "CO[C@H]1/C=C/O[C@@]2(C)Oc3c(C)c(O)c4c(O)c(c(/C=N/N5C(C)CN(Cc6ccccc6)CC5C)c(O)c4c3C2=O)NC(=O)/C(C)=C\\C=C\\[C@H](C)[C@H](O)[C@@H](C)[C@@H](O)[C@@H](C)[C@H](OC(C)=O)[C@@H]1C", "note": "(some centres undefined)", "growth": "67.4% (inactive)"}, {"compound": "CCOC(=O)C(C(C)=O)c1nc2sc3cc(Cl)ccc3n2c(=N)c1C#N", "note": "(centres undefined)", "growth": "73.9% (inactive)"}, {"compound": "COc1ccc(-c2nn(-c3cccc(Cl)c3)cc2C2CC(c3ccccc3)=NN2C(C)=O)cc1", "note": "(centres undefined)", "growth": "77.2% (inactive)"}, {"compound": "CCS(=O)(=O)OCCCl", "growth": "103% (inactive)"}, {"compound": "O=C1Nc2ccc(F)cc2/C1=C/c1nc(-c2ccc(F)cc2)n2ccccc12", "growth": "103% (inactive)"}, {"compound": "Cc1c(C(N)=O)sc2ncn(Cc3ccccc3)c(=O)c12", "growth": "103% (inactive)"}, {"compound": "Nc1nc2ncc(CCNc3ccc(C(=O)NC(CCC(=O)O)C(=O)O)cc3)nc2c(=O)[nH]1", "note": "(centres undefined)", "growth": "98.9% (inactive)"}, {"compound": "COc1cccc2c1C(=O)c1c(O)c3c(c(O)c1C2=O)C[C@@](O)(/C(C)=N/NC(=O)c1cccc([N+](=O)[O-])c1)C[C@@H]3OC1CC(N)C(O)C(C)O1", "note": "(some centres undefined)", "growth": "-100% (active)"}, {"compound": "NC(=O)NN=C(C1CC1)C1CC1", "growth": "111% (inactive)"}, {"compound": "C[n+]1ccc(Nc2ccc(NC(=O)c3ccc(Nc4cc[n+](C)c5ccc(N)cc45)cc3)cc2)cc1", "growth": "90.4% (inactive)"}, {"compound": "COc1cc(OC)c2cc(C(=O)O)c(=O)oc2c1", "growth": "94.6% (inactive)"}, {"compound": "CCOc1ccccc1C(=O)OCC(=O)Nc1cccc(S(=O)(=O)N(C)C)c1", "growth": "97.4% (inactive)"}, {"compound": "S=C(Nc1ccc(C2=NCCN2)cc1)Nc1ccc(C2=NCCN2)cc1", "growth": "96.6% (inactive)"}, {"compound": "S=c1[nH]nc2sc3ccccc3n12", "growth": "106% (inactive)"}, {"compound": "Cn1c(N)c(N=O)c(=O)[nH]c1=O", "growth": "102% (inactive)"}, {"compound": "Cc1ccc(C(=O)Nc2ccc(Cl)cc2C(=O)NCc2ccccc2)cc1", "growth": "78.4% (inactive)"}, {"compound": "O=[N+]([O-])c1ccc2c(c1)S(=O)c1cc([N+](=O)[O-])ccc1N2", "growth": "96.2% (inactive)"}, {"compound": "Nc1ccc2c3c(cccc13)-c1ccccc1-2", "growth": "98.4% (inactive)"}, {"compound": "CC(c1cc(Cl)ccc1O)c1cc(Cl)ccc1O", "growth": "7.93% (active)"}, {"compound": "Nc1ccc2c(c1)/C(=N/O)c1cc([N+](=O)[O-])ccc1-2", "growth": "80.9% (inactive)"}, {"compound": "Nc1cc(Cl)c(S(N)(=O)=O)cc1S(N)(=O)=O", "growth": "102% (inactive)"}, {"compound": "O=C(CSc1nc2c(n1Nc1ccccc1)-c1ccccc1SC2)Nc1nc(-c2ccc(Cl)cc2)cs1", "growth": "88.1% (inactive)"}, {"compound": "Cc1cc(O)c2c(c1)C[C@H]1[C@@H]3CC[C@H]4CC(=O)CC[C@]4(C)[C@H]3CC(=O)[C@]21C", "growth": "73.3% (inactive)"}]}]}
